For 14 molecules, Potency and activity change, negative = inhibition results are on record in PubChem BioAssay (NCATS).

Inconclusive results are not listed. Where a call stands in place of a potency, no number is given. A number with no mark means an inactive call. Active and inactive are the calls of the source. Calls come from the whole dose curve; tested in HEK293 reporter line.
Potency is the fitted concentration of half-maximal effect.

The nature of the test: qHTS for Inhibitors of the Functional Ribonucleoprotein Complex (vRNP) of Lassa (LASV) Arenavirus: LASV Primary Screen - GLuc reporter signal (AID 1347082). Note: nearly all actives have a fitted effect of over 60% in size. As to conditions: LASV minigenome vRNP, Gaussia luciferase reporter; series mostly up to 57.5 µM.
In the case of `CSC(=S)NCc1c[nH]c2ccccc12`, the Potency result was “inactive”.
Turning to `CC1OC(Oc2ccc3ccc(=O)oc3c2-c2c(O)ccc3cc(Oc4ccc5ccc(=O)oc5c4)c(=O)oc23)C(O)C(O)C1O` (centres undefined), the Potency entry is “inactive”.
On the same count and under the same terms, the same measure for `CCCCC(C=O)NC(=O)C(CC(C)C)NC(=O)OCc1ccccc1` (centres undefined): “inactive”; for `COc1c2c(c(OC)c3c1c(=O)c1ccccc1n3C)OCO2`: “inactive”; for `CC1=CC(=O)OC2CC3OC4C[C@@H](C)C5OC6CC7O[C@]8(C)C/C=C\C9OC%10CC%11OC(CC(C)CO)CC(O)[C@]%11(C)OC%10CC9OC8C[C@]7(C)O[C@]6(C)CCC5OC4C[C@]3(C)OC12` (some centres undefined): “inactive”.
As for `CC1=CCC[C@@H]2[C@@](C)(CC/C(C)=C/C(=O)O)[C@H](C)CC[C@@]12C`, the Potency entry is “inactive”.
On the same count and under the same terms, in the case of `C=C[C@]1(C)C=C2C(=O)[C@@]3(O)OC(=O)[C@@]4(CCCC(C)(C)[C@H]34)[C@@]2(O)CC1` it was “inactive”; in that of `O=C1CCCCCCCCCCCCCCCO1`, “inactive”.
With `CCCCC[C@H](O)/C=C/C=C/C/C=C\CCCC(=O)O`, the activity change, negative = inhibition is -30.5% [at 0.757 µM].
Take `CC(=O)O[C@]1(C(C)=O)CC[C@@H]2[C@@H]3C[C@H](C)C4=CC(=O)CC[C@]4(C)[C@H]3CC[C@@]21C`: the Potency entry is “inactive”.
For the molecule `COc1cc(=O)n(C)c2c(OCC3OC(C)(C)OC3(C)C)cccc12` (centres undefined), the Potency entry is “inactive”.
For `C=CC(C)(C)O[C@@H]1O[C@H](CO)[C@@H](O)[C@H](O)[C@H]1O`, the Potency result was “inactive”.
Same read-out and setting: the same measure for `CC(C)NC[C@@H](C(=O)N1CCN(c2ncnc3c2[C@H](C)C[C@H]3O)CC1)c1ccc(Cl)cc1`: 968 nM (active).
As to `CC1(C)C=Cc2c(c3c(c4c(=O)c(-c5ccc(O)cc5)coc24)OC(C)(C)CC3)O1`, the Potency entry was “inactive”.
